Holding throughout (assay): DAPPL (digital affinity profiling via proximity ligation, sequencing); 10 mM Tris-HCl pH 7.5, 50 mM NaCl, 1 mM DTT, 4% glycerol, room temperature, 30 min; GST-TFs on glutathione beads, 16-mer random dsDNA library, 0.1% formaldehyde crosslink after washing; high values mean tight binding
One test addresses T1, FEV (Homo sapiens, UniProt Q99581 1-238).
T1 sequence: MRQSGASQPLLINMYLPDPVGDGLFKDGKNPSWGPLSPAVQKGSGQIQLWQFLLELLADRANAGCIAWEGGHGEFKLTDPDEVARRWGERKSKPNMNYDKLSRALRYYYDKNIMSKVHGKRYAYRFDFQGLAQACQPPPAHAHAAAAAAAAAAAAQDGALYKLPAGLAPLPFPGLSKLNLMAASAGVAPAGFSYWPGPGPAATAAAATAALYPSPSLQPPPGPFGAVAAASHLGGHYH
As to conditions: protein: recombinant; tags: N-terminal GST; dsDNA, one strand shown. Summed up:
(§1)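 Human transcription factors were made in yeast as GST fusions, captured on glutathione beads and barcoded with DNA. With a tag-only sample included, the pool was incubated with 200 nmole of a random double-stranded 16-mer DNA library in Tris/NaCl/DTT/glycerol buffer at room temperature for 30 min, then crosslinked with 0.1% formaldehyde after washing, ligated by proximity, amplified and sequenced. For binding signal, each hexamer's read frequency for a factor is divided by its frequency for the tag-only sample.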

Another test has as its target ETV5 (Homo sapiens, UniProt P41161 1-510). As to conditions: protein: recombinant; tags: N-terminal GST; dsDNA, one strand shown. Summed up:
as §1

For another test, the target named is HSF1 (Homo sapiens, UniProt Q00613 1-529). To be noted: protein: recombinant; tags: N-terminal GST; chain copies: 3; dsDNA, one strand shown. Summed up:
as §1

A further test concerns the target T2, SPIC (Homo sapiens, UniProt Q8N5J4 1-248).
T2 sequence: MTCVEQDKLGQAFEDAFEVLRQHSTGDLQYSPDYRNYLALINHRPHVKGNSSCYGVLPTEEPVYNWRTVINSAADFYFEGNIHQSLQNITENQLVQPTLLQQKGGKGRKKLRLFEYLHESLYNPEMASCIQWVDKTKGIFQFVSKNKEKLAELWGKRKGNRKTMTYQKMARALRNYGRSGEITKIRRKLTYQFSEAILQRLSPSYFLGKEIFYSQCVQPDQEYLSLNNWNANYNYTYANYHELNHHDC
As to conditions: protein: recombinant; tags: N-terminal GST; dsDNA, one strand shown. Summed up:
as §1

The next test deals with ELF4 (Homo sapiens, UniProt Q99607 1-663). To be noted: protein: recombinant; tags: N-terminal GST; dsDNA, one strand shown. Summed up: as §1
Sequence of ELF4 (Q99607 whole entry): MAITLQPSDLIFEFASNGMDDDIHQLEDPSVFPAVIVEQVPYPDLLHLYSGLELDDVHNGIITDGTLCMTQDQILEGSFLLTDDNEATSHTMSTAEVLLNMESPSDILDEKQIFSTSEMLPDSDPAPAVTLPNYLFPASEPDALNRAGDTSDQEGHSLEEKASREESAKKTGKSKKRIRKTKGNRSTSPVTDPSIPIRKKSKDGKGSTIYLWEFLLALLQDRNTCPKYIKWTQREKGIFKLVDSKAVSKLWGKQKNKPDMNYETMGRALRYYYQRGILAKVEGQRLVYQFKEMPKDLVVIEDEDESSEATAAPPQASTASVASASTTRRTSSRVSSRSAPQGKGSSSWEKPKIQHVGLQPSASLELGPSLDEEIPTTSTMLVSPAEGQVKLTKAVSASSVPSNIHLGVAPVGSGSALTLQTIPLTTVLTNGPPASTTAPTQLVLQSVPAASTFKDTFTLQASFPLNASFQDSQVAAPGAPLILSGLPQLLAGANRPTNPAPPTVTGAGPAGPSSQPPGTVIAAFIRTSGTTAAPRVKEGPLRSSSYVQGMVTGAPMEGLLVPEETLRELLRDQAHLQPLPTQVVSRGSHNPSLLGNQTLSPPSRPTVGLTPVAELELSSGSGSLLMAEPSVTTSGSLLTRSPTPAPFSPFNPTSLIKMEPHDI
Another test has as its target T3, ELK4 (Homo sapiens, UniProt P28324-2 1-405).
T3 sequence: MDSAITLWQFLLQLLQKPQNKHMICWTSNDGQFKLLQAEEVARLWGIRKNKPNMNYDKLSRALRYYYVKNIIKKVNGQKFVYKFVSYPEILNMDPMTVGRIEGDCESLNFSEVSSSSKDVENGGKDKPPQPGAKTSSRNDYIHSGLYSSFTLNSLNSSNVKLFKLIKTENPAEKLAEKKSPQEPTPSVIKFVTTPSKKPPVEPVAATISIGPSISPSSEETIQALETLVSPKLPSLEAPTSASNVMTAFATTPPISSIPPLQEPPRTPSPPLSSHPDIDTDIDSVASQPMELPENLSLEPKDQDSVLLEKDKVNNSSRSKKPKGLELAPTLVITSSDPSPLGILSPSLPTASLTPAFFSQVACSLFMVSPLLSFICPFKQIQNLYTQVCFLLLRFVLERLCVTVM
As to conditions: protein: recombinant; tags: N-terminal GST; dsDNA, one strand shown. Summed up:
as §1

The target in the next test is T4, ETV2 (Homo sapiens, UniProt O00321 1-342).
T4 sequence: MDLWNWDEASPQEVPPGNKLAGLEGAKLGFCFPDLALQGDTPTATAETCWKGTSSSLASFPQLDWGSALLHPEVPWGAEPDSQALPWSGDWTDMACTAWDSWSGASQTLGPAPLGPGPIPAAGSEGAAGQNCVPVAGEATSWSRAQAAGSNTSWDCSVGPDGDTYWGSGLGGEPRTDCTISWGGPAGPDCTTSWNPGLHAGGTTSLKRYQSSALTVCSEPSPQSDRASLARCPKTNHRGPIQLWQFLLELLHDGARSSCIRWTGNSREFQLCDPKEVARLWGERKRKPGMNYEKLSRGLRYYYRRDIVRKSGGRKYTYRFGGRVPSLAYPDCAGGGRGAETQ
As to conditions: protein: recombinant; tags: N-terminal GST; dsDNA, one strand shown. Summed up: as §1

The next test concerns the target T5, ELF3 (Homo sapiens, UniProt P78545 1-371).
T5 sequence: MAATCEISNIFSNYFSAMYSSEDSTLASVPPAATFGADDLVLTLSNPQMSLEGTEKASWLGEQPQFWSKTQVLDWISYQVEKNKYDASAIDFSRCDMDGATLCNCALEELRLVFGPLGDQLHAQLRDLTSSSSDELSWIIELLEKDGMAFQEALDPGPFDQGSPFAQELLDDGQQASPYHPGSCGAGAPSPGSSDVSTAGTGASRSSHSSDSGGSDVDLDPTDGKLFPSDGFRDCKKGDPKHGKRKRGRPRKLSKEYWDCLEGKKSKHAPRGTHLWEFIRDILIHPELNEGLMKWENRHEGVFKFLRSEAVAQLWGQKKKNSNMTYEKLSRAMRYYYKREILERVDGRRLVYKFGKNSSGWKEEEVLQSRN
As to conditions: protein: recombinant; tags: N-terminal GST; dsDNA, one strand shown. Summed up:
as §1

A further test addresses CRX (Homo sapiens, UniProt O43186 1-299). To be noted: protein: recombinant; tags: N-terminal GST; dsDNA, one strand shown. Summed up: as §1
A further test addresses ETV1 (Homo sapiens, UniProt P50549 1-477). As to conditions: protein: recombinant; tags: N-terminal GST; dsDNA, one strand shown. Summed up:
as §1

A further test has as its target T6, ERF (Homo sapiens, UniProt P50548 1-548).
T6 sequence: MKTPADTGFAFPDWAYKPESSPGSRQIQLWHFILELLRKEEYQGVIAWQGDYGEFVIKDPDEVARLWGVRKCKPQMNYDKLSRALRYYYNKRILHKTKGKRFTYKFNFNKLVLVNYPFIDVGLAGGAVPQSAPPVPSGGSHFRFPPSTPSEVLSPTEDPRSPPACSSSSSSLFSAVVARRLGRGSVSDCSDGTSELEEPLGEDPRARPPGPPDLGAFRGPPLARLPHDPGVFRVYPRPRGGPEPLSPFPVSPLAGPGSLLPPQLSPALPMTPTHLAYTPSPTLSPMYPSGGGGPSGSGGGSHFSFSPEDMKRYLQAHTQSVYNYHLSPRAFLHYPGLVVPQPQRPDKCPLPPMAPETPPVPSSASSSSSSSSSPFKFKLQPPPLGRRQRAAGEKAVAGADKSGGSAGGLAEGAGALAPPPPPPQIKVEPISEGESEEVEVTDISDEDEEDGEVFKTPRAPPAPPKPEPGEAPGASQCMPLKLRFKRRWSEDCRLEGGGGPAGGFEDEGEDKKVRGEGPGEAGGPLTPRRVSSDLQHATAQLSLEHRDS
To be noted: protein: recombinant; tags: N-terminal GST; dsDNA, one strand shown. Summed up:
as §1

A further test has as its target T7, ETV3L (Homo sapiens, UniProt Q6ZN32 1-361).
T7 sequence: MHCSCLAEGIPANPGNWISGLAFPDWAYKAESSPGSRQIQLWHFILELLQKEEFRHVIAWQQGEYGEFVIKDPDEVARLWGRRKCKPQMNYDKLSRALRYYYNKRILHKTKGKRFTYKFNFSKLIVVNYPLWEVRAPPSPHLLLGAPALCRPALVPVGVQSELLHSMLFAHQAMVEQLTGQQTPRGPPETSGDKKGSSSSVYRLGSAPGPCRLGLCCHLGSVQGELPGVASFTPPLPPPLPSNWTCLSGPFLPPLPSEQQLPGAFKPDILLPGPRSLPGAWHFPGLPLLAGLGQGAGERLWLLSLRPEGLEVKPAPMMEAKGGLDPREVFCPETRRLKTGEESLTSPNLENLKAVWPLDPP
To be noted: protein: recombinant; tags: N-terminal GST; dsDNA, one strand shown. Summed up: as §1

A further test concerns the target T8, ETS2 (Homo sapiens, UniProt P15036 1-469).
T8 sequence: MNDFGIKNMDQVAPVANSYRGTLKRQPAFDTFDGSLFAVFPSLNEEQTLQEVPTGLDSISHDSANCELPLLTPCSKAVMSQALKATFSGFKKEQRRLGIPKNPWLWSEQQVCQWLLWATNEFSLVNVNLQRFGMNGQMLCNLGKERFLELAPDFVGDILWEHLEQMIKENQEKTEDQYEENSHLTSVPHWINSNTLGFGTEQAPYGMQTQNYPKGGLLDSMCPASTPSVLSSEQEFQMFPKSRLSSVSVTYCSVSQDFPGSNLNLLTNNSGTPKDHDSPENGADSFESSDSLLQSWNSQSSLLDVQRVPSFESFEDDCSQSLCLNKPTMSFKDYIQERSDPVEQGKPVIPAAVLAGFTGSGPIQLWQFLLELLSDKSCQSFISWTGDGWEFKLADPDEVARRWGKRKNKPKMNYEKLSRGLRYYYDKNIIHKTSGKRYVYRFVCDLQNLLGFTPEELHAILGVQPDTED
To be noted: protein: recombinant; tags: N-terminal GST; dsDNA, one strand shown. Summed up:
as §1

A further test deals with T9, SPDEF (Homo sapiens, UniProt O95238 1-335).
T9 sequence: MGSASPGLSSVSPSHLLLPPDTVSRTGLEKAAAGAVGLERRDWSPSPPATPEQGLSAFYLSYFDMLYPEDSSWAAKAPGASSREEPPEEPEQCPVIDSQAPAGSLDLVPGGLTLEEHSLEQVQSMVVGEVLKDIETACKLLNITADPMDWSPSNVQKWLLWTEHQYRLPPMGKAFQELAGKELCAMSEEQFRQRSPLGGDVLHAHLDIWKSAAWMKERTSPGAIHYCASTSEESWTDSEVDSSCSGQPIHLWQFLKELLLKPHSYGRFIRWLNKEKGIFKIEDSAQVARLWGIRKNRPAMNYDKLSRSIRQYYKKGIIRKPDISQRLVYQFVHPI
As to conditions: protein: recombinant; tags: N-terminal GST; dsDNA, one strand shown. Summed up:
as §1

Another test deals with T10, ETV7 (Homo sapiens, UniProt Q9Y603 1-341).
T10 sequence: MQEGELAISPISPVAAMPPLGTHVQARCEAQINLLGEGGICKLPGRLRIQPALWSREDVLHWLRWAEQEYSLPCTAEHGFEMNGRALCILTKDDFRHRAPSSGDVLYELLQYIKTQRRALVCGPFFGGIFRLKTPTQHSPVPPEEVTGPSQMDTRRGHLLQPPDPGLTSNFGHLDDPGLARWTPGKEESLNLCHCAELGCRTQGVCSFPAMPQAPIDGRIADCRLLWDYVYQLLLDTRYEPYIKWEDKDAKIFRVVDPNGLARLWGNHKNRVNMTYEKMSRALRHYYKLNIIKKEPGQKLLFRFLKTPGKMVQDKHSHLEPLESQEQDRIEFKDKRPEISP
To be noted: protein: recombinant; tags: N-terminal GST; dsDNA, one strand shown. Summed up:
as §1

The target of another test is T11, ELF5 (Homo sapiens, UniProt Q9UKW6-2 1-255).
T11 sequence: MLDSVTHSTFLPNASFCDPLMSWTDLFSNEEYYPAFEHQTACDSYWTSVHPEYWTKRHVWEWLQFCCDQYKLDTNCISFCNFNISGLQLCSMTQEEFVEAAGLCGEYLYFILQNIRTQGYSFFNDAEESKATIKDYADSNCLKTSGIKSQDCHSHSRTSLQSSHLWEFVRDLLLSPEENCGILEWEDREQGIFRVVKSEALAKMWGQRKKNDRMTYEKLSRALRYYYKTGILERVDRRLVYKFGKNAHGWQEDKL
As to conditions: protein: recombinant; tags: N-terminal GST; dsDNA, one strand shown. Summed up:
as §1

In another test the target is T12, ETV3 (Homo sapiens, UniProt P41162-2 1-143).
T12 sequence: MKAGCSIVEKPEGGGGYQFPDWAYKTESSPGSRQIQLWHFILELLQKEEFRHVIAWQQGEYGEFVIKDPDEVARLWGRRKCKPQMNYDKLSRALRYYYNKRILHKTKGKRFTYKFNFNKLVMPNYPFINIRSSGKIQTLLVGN
To be noted: protein: recombinant; tags: N-terminal GST; dsDNA, one strand shown. Summed up: as §1

A further test deals with ETV6 (Homo sapiens, UniProt P41212 1-452). As to conditions: protein: recombinant; tags: N-terminal GST; dsDNA, one strand shown. Summed up:
as §1

Sequence of CRX (O43186 whole entry): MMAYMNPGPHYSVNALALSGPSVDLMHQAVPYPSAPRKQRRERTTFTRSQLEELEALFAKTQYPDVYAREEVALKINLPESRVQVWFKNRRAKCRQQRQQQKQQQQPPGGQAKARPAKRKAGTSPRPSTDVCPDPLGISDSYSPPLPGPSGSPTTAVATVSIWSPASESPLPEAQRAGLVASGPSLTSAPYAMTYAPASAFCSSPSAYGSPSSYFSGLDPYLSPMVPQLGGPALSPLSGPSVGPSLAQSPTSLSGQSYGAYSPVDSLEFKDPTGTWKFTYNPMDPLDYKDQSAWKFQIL
Sequence of ETV6 (P41212 whole entry): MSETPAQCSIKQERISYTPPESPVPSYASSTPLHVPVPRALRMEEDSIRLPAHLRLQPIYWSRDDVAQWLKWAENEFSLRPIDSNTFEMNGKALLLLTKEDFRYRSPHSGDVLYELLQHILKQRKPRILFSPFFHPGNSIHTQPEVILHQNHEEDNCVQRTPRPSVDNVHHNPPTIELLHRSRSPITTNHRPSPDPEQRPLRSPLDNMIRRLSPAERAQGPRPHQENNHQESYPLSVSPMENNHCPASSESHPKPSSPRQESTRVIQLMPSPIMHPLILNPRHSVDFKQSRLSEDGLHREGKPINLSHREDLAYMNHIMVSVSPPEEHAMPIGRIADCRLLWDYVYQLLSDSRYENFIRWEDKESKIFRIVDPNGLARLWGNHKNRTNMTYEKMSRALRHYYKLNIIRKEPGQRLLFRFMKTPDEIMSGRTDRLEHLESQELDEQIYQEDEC
Sequence of ETV1 (P50549 whole entry): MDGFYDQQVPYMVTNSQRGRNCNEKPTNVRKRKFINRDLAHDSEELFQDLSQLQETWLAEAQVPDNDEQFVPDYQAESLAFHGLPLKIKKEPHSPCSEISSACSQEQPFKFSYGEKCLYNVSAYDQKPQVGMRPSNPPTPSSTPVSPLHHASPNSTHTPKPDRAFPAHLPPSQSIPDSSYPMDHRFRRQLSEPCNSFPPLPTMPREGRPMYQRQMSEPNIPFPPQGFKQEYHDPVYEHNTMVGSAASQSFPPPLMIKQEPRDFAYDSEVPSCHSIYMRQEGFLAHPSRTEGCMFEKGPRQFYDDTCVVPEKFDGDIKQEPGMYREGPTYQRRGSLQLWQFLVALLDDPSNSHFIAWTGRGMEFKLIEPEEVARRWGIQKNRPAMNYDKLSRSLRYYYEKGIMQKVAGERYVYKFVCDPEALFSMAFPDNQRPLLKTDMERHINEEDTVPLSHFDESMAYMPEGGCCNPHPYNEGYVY
Sequence of ETV5 (P41161 whole entry): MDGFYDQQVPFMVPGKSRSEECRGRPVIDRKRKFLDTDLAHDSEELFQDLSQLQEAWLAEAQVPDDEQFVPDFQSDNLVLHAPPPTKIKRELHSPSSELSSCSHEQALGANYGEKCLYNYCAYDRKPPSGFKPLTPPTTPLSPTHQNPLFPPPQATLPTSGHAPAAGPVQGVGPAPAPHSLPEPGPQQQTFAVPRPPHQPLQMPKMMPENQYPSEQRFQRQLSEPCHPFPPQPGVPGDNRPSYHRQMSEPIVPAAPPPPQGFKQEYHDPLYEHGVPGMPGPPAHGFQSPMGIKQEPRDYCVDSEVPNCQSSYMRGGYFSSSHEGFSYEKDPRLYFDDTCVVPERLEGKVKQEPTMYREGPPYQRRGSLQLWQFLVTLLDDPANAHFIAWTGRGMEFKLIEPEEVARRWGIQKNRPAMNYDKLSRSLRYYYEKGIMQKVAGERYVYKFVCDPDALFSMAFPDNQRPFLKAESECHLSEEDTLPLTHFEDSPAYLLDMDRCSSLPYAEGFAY
Sequence of HSF1 (Q00613 whole entry): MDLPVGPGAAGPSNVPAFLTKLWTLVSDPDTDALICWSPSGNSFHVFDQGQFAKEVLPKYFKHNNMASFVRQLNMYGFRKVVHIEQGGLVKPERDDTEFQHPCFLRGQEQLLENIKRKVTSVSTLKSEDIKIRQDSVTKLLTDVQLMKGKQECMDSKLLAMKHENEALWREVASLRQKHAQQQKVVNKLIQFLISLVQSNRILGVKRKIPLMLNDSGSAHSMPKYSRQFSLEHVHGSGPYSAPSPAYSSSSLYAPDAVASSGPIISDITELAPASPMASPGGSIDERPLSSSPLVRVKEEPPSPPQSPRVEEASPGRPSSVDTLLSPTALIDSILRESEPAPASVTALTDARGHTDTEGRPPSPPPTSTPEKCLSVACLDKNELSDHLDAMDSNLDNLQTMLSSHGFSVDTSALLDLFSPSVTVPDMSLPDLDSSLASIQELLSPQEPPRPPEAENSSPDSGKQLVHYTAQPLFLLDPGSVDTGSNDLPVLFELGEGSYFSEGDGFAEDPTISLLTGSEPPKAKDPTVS

On to AATAGT, for which the binding signal in the test with FEV is 1.19 fold enrichment (6-mer frequency, TF over GST control); with ETV5, 1.27 fold enrichment (6-mer frequency, TF over GST control); with HSF1, 1.21 fold enrichment (6-mer frequency, TF over GST control); with SPIC, 1.28 fold enrichment (6-mer frequency, TF over GST control); in the test with ELF4, 1.18 fold enrichment (6-mer frequency, TF over GST control); with ELK4 it was 1.46 fold enrichment (6-mer frequency, TF over GST control). Moreover, the binding signal with ETV2 is 1.17 fold enrichment (6-mer frequency, TF over GST control); with ELF3 it was 1.26 fold enrichment (6-mer frequency, TF over GST control); with CRX, 1.19 fold enrichment (6-mer frequency, TF over GST control); with ETV1, 1.17 fold enrichment (6-mer frequency, TF over GST control); in the test with ERF it was 1.21 fold enrichment (6-mer frequency, TF over GST control); with ETV3L, 1.25 fold enrichment (6-mer frequency, TF over GST control). Further, the binding signal was 1.13 fold enrichment (6-mer frequency, TF over GST control) with ETS2; 1.06 fold enrichment (6-mer frequency, TF over GST control) in the test with SPDEF; 1.18 fold enrichment (6-mer frequency, TF over GST control) in the test with ETV7; 1.18 fold enrichment (6-mer frequency, TF over GST control) in the test with ELF5; 1.3 fold enrichment (6-mer frequency, TF over GST control) with ETV3; 1.34 fold enrichment (6-mer frequency, TF over GST control) with ETV6.

Source of the values: PMC7862700, “An all-to-all approach to the identification of sequence-specific readers for epigenetic DNA modifications on cytosine”.
